# Test results taken from PubChem BioAssay AID1745849 (National Center for Advancing Translational Sciences (NCATS), 2022).
# About 320 (15%) of roughly 2,100 compounds were called active. Another 52% or so got no clear call; they are omitted. This is one part of the list. Unmarked numbers belong to inactive results. Calls follow the shape of the dose curve; as a rule, active = well fitted cell-killing curve with a large enough effect; inconclusive = small, poorly fitted or top-dose-only effect, or effect the other way; inactive = flat fitted curve, though single readings scatter.
# Test: Viability Counterscreen for CMV-Luciferase Assay of Inhibitors of ATXN expression; also: nearly all actives have a fitted effect of over 55% in size
# Conditions: HEK-293 CMV-luciferase cells viability, protease fluorescence, 24 h; activity change, negative = cytotoxicity: at the top concentration
# Method in brief: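 HEK-293 cells stably expressing CMV-luciferase, treated 24 hr at 37 °C with compounds (several concentrations). Viability by Gly-Phe-AFC fluorescence (25 uM final, 30 min); reporter by SteadyGlo luminescence after 5 min.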
# % is scaled to controls: 0 for no effect and ±100 for the full control effect; potency is read from the fitted curve at half-maximal effect.
SMILES,"activity change, negative = cytotoxicity",Potency
Cc1ccc2[nH]c(O)c(N=NC(=O)C3CC3c3ccccc3)c2c1Br (configuration not stated),-3.8%,–
CC(Sc1ccc(Cl)cc1)C(=O)NNC(=O)c1ccccc1O (configuration not stated),-6.65%,–
CN(C)CCNC(=O)c1cccc(-c2cnc3c(NC=O)cc(/C=C/c4ccccc4)cn23)c1,–,28.2 µM (active)
Cc1ccc(CN2CCC(c3nc4ccc(Cl)cc4[nH]3)CC2)cc1,0.46% [at 57.5 µM],–
C=CCN(C(=O)CSc1nc2c(sc3ccccc32)c(=O)n1CCN(CC)CC)c1ccccc1,–,20 µM (active)
Cc1ccsc1/C=C/C1=Cc2c(sc(NC(=O)CSc3n[nH]c(N)n3)c2C#N)C(C)(C)C1,2.76% [at 57.5 µM],–
Cc1nc(SC2CC(=O)N(c3ccccc3)C2=O)n[nH]1 (configuration not stated),-17.3% [at 57.5 µM],–
COc1ccc(CC(=O)N/N=C(\C)c2ccccn2)cc1,–,11.2 µM (active)
O=C(CSc1nnnn1-c1ccccc1)Nc1nsc(-c2ccccc2)n1,6.34% [at 57.5 µM],–
COC(=O)C1=C(C)N(Cc2ccccc2)C(=NCCc2cccnc2)N[C@H]1c1ccc(Br)cc1,–,20 µM (active)
N#C/C(=N\Nc1cccc([N+](=O)[O-])c1)C(=O)c1ccc(Br)cc1,–,2.24 µM (active)
O=C(CN1C(=O)c2ccccc2S1(=O)=O)c1ccc(O)c(O)c1,-3.1%,–
CC(=O)c1ccc(S(=O)(=O)N2CCN(CCOc3ccc(Br)cc3)CC2)cc1,-20.8%,–
Cc1ccc(NC(=O)/C=C/c2ccc([N+](=O)[O-])s2)c(C)c1,10.5%,–
CC(C)CC(N)c1csc(NC(=O)Nc2ccccc2C(C)(C)C)n1 (configuration not stated),-16.4%,–
CC(=O)NC(C)c1cc(Cl)c2cccnc2c1O (configuration not stated),-23.7% [at 57.5 µM],–
CCCC[C@@H](CNC)NC[C@H](NCCCCC1CCCCC1)C(C)C,–,28.2 µM (active)
Cc1sc(NC(=O)c2cc(-c3ccc(Cl)cc3)nc3ccccc23)c(C(N)=O)c1C,–,8.91 µM (active)
Cc1cc(C)c2c(CC(=O)Nc3ccc(Cl)cn3)coc2c1,-3.79%,–
O=C(Nc1ccc(N2CCN(C(=O)c3ccco3)CC2)c(Cl)c1)c1c(F)c(F)c(F)c(F)c1F,-27.5% [at 57.5 µM],–
Cn1c(=O)c2c(nc(SCCN3CCOCC3)n2Cc2cccc3ccccc23)n(C)c1=O,3.04%,–
O=C(CCCOc1ccc(Cl)cc1Cl)N/N=C/c1ccccc1O,–,3.98 µM (active)
CN(C)c1cc[n+](CC(=O)c2ccc(-c3ccccc3)cc2)cc1,-28.5%,–
Cc1ccc(C(=O)N(C)CC(=O)Nc2ccc(Cl)c(C(F)(F)F)c2)cc1S(=O)(=O)N1CCCCC1,–,20 µM (active)
C[C@@H]1CC=C[C@@H]2[C@H]1C(=O)N(Cc1ccccc1)[C@H]2c1ccccc1Br,2.07% [at 57.5 µM],–

SMILES,"activity change, negative = cytotoxicity",Potency
O=C(NC(=S)NCc1nc2ccccc2[nH]1)c1ccc(F)cc1,1.48%,–
Cc1ccc(NC(=O)CN2C(=O)c3ccccc3S2(=O)=O)cc1C,-29.9% [at 57.5 µM],–
O=C(N/N=C1\CCCc2c1[nH]c1ccc(Cl)cc21)c1ccncc1,8.93% [at 57.5 µM],–
COc1cc(C#Cc2c(-c3cncn3C)n(C)c3ccc(-c4ccc(CN5CCOCC5)cc4)cc23)cc(OC)c1,3.5%,–
O=C(Nc1ccc(N2CCN(C(=O)c3ccco3)CC2)c(Cl)c1)c1cccs1,–,28.2 µM (active)
CN(C)c1nc(N/N=C/c2c[nH]c3ccccc23)nc(N2CCOCC2)n1,0.442%,–
Cc1ccnc(NC(=O)CCCc2c[nH]c3ccccc23)c1,-25.6%,–
COc1ccc(NC2=NCC(Cc3ccc(Br)cc3)S2)cc1 (configuration not stated),-18.7%,–
CC(SC(C)C(=O)NN=Cc1cccc(Cl)c1)C(=O)NN=Cc1cccc(Cl)c1 (configuration not stated),-17.2%,–
Cc1cc(C)c(CSc2ncc(-c3ccc([N+](=O)[O-])cc3)[nH]2)c(C)c1,0.339% [at 57.5 µM],–
C/C(=N\Nc1cc(N2CCOCC2)nc(C)n1)c1cccc([N+](=O)[O-])c1,-2.94%,–
COc1cc(-c2nnc(SCC(=O)N(Cc3ccccc3)C(C)(C)C)o2)cc(OC)c1OC,-7.89%,–
Cc1cc(C)c(S(=O)(=O)/N=C2\C=C(Nc3ccc(C(=O)O)cc3)C(=O)c3ccccc32)c(C)c1,–,2 µM (active)
COc1cc2nc(N(C)C)nc(N)c2cc1OC,–,25.1 µM (active)
COc1cccc(C(=O)Oc2c(CN3CCOCC3)cc(Cl)c3cccnc23)c1,-9.7% [at 57.5 µM],–
COc1ccc(C(=O)Cn2c(C(=O)/C=C/c3ccccc3)nc3ccccc32)cc1,–,3.16 µM (active)
Fc1ccc2[nH]c3c(N4CCSCC4)ncnc3c2c1,–,17.8 µM (active)
CCN(CC)CCNC(=O)c1ccc(NC(=O)Cc2cccc3ccccc23)cc1,-15.6%,–
Cc1ccc(C(=O)NNC(=O)CCCN2C(=O)/C(=C/c3ccccc3Cl)SC2=S)cc1,-26.5% [at 57.5 µM],–
O=C(CN1CCCc2ccccc21)N/N=C/c1ccccc1O,-29.9%,–
CC(=O)NC(c1cccs1)c1cc([N+](=O)[O-])c2cccnc2c1O (configuration not stated),–,11.2 µM (active)
Fc1ccc(Nc2nnc(C(F)(F)F)s2)cc1Cl,–,28.2 µM (active)
Cc1cc(C)cc(OCC(=O)NNC(=S)NC(=O)C2CC2)c1,-23.3%,–
CCCC(=O)Nc1c(C(=O)OCC)[nH]c2ccccc12,-10.6%,–
Oc1ccc(C[C@@H]2CNCCN2CCc2cc(C(F)(F)F)cc(C(F)(F)F)c2)cc1,-23%,–

SMILES,"activity change, negative = cytotoxicity",Potency
O=C(N/N=C/c1cc([N+](=O)[O-])ccc1O)c1c[nH]c2ccccc12,–,28.2 µM (active)
O=C(N/N=C/c1cc([N+](=O)[O-])ccc1O)c1ccc(COc2ccc3c(c2)CCC3)o1,–,11.2 µM (active)
O=C(/C=C/c1ccc(Cl)cc1)Nc1ccc(CN2CCOCC2)cc1,-4.76%,–
CC(C)CC(=O)NC(=S)NNC(=O)c1ccc(NC(=O)C2CCCCC2)cc1,-9.14%,–
CC1(C(=O)NCc2ccco2)CCN1C(=O)C1(c2ccccc2)CC1 (configuration not stated),-2.99%,–
COc1ccc(-c2cc(C3CCN(c4ccc(C(C)=O)cc4[N+](=O)[O-])CC3)[nH]n2)cc1,–,14.1 µM (active)
CCOC(=O)c1cnc2ccc(OC)cc2c1Nc1ccc(N2CCN(C)CC2)cc1,-29.6% [at 57.5 µM],–
CN(C)CCCNc1nc2cc(-c3cccc(Cl)c3)sc2c(=O)n1C,-16.2% [at 57.5 µM],–
Cc1ccc(/C=C2\SC(=S)N(CCCC(=O)Nc3ccc(O)cc3)C2=O)cc1,-5.85%,–
CCCCCC(=O)N/N=C(\C)c1ccccn1,-20.9%,–
NNc1ncnc2scc(-c3ccc(Cl)cc3)c12,-15% [at 57.5 µM],–
O=c1ccc2ccccc2c2ccccc12,–,10 µM (active)
O=C(N/N=C/c1cc([N+](=O)[O-])ccc1O)c1cccc2cc[nH]c12,–,7.94 µM (active)
Cc1ccc(-c2csc(N3CCN(c4cc5c(cc4Cl)nc(-c4ccncc4)n5CCOCCO)CC3)n2)cc1,-6.98% [at 57.5 µM],–
CCOc1ccc(CCNC(=O)c2ccc(OCc3c(C)noc3C)cc2)cc1OCC,20.1%,–
CCCC1CCC(c2ccc(C(=O)NN)cc2)CC1 (configuration not stated),6.52%,–
COc1cc2nc(CN(C)Cc3ccc(SC)cc3)[nH]c(=O)c2cc1OC,-19% [at 57.5 µM],–
CCN1C(=O)/C(=C/c2nc3ccccc3c(=O)n2-c2ccccc2)c2ccccc21,–,12.6 µM (active)
CCN1CCN(c2cc(C(C)C)nc3c(-c4ccccc4)c(C)nn23)CC1,-25.5% [at 57.5 µM],–
O=C(CSc1ccc2ccccc2c1)Nc1nc2ccccc2[nH]1,4.28%,–
CCn1c2ccccc2c2cc(NC(=O)COC(=O)c3ccccc3F)ccc21,9.03%,–
O=C(CNC(=O)c1ccccc1Br)N/N=C/c1cc(Br)ccc1O,-27.5%,–
O=S(=O)(Cc1cc(NCc2ccccc2)nc(-c2ccccn2)n1)c1ccccc1,-10.2% [at 57.5 µM],–
Cc1ccn2c(Nc3ccccc3C)c(-c3ccccn3)nc2c1,–,8.91 µM (active)
CO[C@@]12[C@@H]3N[C@@H]3CN1C1=C(C(=O)C(N)=C(C)C1=O)[C@@H]2COC(N)=O,22.6%,–

SMILES,"activity change, negative = cytotoxicity",Potency
O=C(Nc1nc(-c2ccc(S(=O)(=O)N3CCOCC3)cc2)cs1)c1ccccc1,-11.8%,–
N=c1n(CCN2CCCCC2)c2ccccc2n1CC(O)c1ccc(Cl)c(Cl)c1 (configuration not stated),–,20 µM (active)
O=S(=O)(c1ccc(F)cc1)c1snnc1-c1ccccc1,–,10 µM (active)
CC1CCN(C(=O)c2cc3nc(-c4ccccc4)cc(-c4ccccc4)n3n2)CC1,26.5%,–
O=C(N/N=C/c1cc(Br)cc(Br)c1O)c1cccc(N2CCCC2=O)c1,22.1%,–
COc1ccc(Br)cc1C(=O)Nc1ccccc1N1CCN(C(=O)c2ccccc2)CC1,-13.6%,–
Clc1ccc(-c2cc(C3CCNCC3)[nH]n2)c(Cl)c1,26.4% [at 57.5 µM],–
Cc1ccc(/C=C2/CNC/C(=C/c3ccc(C)cc3)C2=O)cc1,–,8.91 µM (active)
CCCC(=O)Nc1ccc2nc(SCC(=O)N3CCCC3)sc2c1,10.3% [at 57.5 µM],–
O=C(NCC(=O)N1CC(O)CC1C(=O)N1CCCC1C(=O)OCc1ccccc1)OCc1ccccc1 (configuration not stated),-1.71%,–
O=C(NCC1CCCO1)c1cccc(Oc2ccc([N+](=O)[O-])cc2Cl)c1 (configuration not stated),12.9%,–
CCCc1cnc(NCCNCC(O)COc2ccc(Cl)c(Cl)c2)nc1 (configuration not stated),–,28.2 µM (active)
CCOC(=O)c1cnc(-n2nc(C)cc2C)nc1NC1CCCC1,-7.03%,–
CCc1ccc(C(O)c2ncc(-c3cccc(C(F)(F)F)c3)[nH]2)cc1 (configuration not stated),-1.52% [at 57.5 µM],–
Cc1cccc(OCCCC(=O)Nc2nccs2)c1,7.55%,–
CN1CCN(c2ccc(-c3cc(NC=O)c4ncc(-c5ccc(F)c(Cl)c5)n4c3)cc2)CC1,-4.43% [at 57.5 µM],–
COc1ccc(CCn2c(C)cc(C(=O)CSc3nc(N)cc(=O)[nH]3)c2C)cc1,-9.76%,–
COc1ccc(/C=N/Nc2cc(N3CCCC3)nc(N3CCCC3)n2)cc1,–,2.82 µM (active)
CC(C)N(C(=O)COC(=O)c1ccccc1C(=O)c1ccc(Cl)c([N+](=O)[O-])c1)C(C)C,-28.3%,–
O=C(Cc1coc2cc3c(cc12)CCC3)OCC(=O)N1CCCC1=O,-19.4% [at 57.5 µM],–
Oc1ccc2ccccc2c1/C=C/c1ccc2c(Br)cc(Br)c(O)c2n1,12.1% [at 57.5 µM],–
Cc1ccc(F)cc1-c1cc2nc(NCCCN(C)C)n(C)c(=O)c2s1,-13.1% [at 57.5 µM],–
